{
  "source": "PubChem BioAssay AID1445",
  "about": "(SRMLSC, 2008)",
  "note": "Hit rate of the full screen: of about 220,000 compounds, about 910 (0.41%) were called active. The full list was thinned out, with actives kept by preference. Measured potencies and affinities stand elsewhere. A number with no mark means an inactive call.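 The calls were made as follows: active = primary inhibition above the hit cutoff, then over 50% inhibition at one or more dose response concentrations (cut at about 23% in these data, passing the limit was not always enough); inconclusive = conflicting primary data, or primary hits not chosen for dose response; inactive = low primary inhibition, or under 50% at every dose.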",
  "data": [
    {"biological_target": "Aminopeptidase N (Plasmodium falciparum (isolate 3D7)) (UniProt O96935)", "sequence (O96935 whole entry, looked up)": "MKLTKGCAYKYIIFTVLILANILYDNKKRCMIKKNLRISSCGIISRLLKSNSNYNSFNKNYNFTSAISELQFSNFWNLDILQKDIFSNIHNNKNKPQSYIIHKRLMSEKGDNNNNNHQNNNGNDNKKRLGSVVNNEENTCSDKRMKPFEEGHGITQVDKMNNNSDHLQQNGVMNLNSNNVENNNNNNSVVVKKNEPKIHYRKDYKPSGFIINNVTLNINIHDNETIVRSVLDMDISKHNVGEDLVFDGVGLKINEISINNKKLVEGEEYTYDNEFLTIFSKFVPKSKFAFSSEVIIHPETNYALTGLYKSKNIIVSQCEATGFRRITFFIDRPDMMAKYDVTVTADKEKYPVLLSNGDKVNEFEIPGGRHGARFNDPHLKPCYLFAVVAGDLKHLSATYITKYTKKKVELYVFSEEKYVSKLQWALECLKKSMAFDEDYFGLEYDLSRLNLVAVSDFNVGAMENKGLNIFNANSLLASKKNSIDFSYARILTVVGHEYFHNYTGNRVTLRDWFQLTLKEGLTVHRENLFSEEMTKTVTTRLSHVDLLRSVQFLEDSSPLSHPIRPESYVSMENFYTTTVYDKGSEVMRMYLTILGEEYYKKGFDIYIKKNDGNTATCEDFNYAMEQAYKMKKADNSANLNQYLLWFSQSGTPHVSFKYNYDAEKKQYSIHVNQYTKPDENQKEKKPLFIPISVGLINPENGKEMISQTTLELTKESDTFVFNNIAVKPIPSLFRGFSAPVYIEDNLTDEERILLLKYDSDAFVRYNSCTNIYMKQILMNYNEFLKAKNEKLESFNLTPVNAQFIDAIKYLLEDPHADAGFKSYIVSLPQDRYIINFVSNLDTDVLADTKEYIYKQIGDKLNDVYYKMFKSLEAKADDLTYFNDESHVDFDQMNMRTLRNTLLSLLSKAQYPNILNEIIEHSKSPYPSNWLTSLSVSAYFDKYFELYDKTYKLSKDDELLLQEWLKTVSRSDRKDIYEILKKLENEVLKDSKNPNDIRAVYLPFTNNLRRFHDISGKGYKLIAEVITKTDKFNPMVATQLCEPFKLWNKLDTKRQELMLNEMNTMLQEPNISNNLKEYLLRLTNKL", "assay": "malaria alanyl aminopeptidase activity blockers – biochemical, fluorogenic H-Leu-NHMec substrate, 1536-well (AID 1445);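 also: plate controls were DMSO full reaction for no effect and no enzyme background for full effect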", "conditions": "recombinant M1AAP, H-Leu-NHMec fluorogenic kinetic assay; at 30 µM, active compounds read high unless noted", "values": [
      {"compound": "COc1ccc(/C=C2\\CCCC3C2=NN(C(=O)COC(=O)CNC(=O)c2ccccc2)C3c2ccc(OC)cc2)cc1", "note": "(configuration not stated)", "inhibition": "2.31%"},
      {"compound": "Cc1ccc(S(=O)(=O)NC(=O)c2ccc(Br)o2)cc1", "inhibition": "0.41%"},
      {"compound": "Cc1nc(Cl)sc1C(=O)Nc1ccccc1", "inhibition": "2.8%"},
      {"compound": "CC(=O)Nc1ccc2nc(SCC(=O)N3CCOCC3)sc2c1", "inhibition": "2.3%"},
      {"compound": "COc1cc(C2c3c(-c4ccccc4O)n[nH]c3C(=O)N2Cc2ccco2)cc(OC)c1OC", "note": "(configuration not stated)", "inhibition": "3.24%"},
      {"compound": "CCOc1ccc(OCC)c(NC(=O)CN2CCC(NC(=O)c3cccc(F)c3)CC2)c1", "inhibition": "8.37%"},
      {"compound": "CCC1CCCCN1CCCNC(=O)CC1Oc2ccccc2NC1=O", "note": "(configuration not stated)", "inhibition": "7.18%"},
      {"compound": "CCOC(=O)C(NC(=O)c1ccccc1Cl)(Nc1ccc(C)c(C)c1)C(F)(F)F", "note": "(configuration not stated)", "inhibition": "3.71%"},
      {"compound": "CCOc1ccccc1NC(=O)Nc1cnccn1", "inhibition": "8.05%"},
      {"compound": "Cc1nc(NCc2ccco2)c2oc3ccccc3c2n1", "inhibition": "25.6% (active)"},
      {"compound": "O=[N+]([O-])c1cccc(S(=O)(=O)Nc2nc3ccccc3nc2Nc2cccc(S(=O)(=O)N3CCCCC3)c2)c1", "inhibition": "9.64%"},
      {"compound": "CCn1c(CNC(=O)c2cccs2)nnc1SCC(=O)Nc1ccc(Cl)cc1", "inhibition": "4.83%"},
      {"compound": "Cc1nc(-c2ccccc2O)n(-c2ccccc2)n1", "inhibition": "14.8%"},
      {"compound": "CCOP(=O)(OCC)C(Nc1ccccc1)c1ccco1", "note": "(configuration not stated)", "inhibition": "0.74%"},
      {"compound": "COc1ccc(C(=O)/C(C#N)=N/Nc2cccc([N+](=O)[O-])c2)cc1", "inhibition": "12.4%"},
      {"compound": "O=S(=O)(Nc1nccs1)c1cc(Cl)ccc1Cl", "inhibition": "25.8% (active)"},
      {"compound": "CC(=O)c1cccc(NC(=O)c2cc(-n3cnnc3)ccc2Cl)c1", "inhibition": "6.6%"},
      {"compound": "Cn1c(CNc2nc3ccccc3n2C)nc2ccccc21", "inhibition": "-11.6%"},
      {"compound": "COC(=O)c1cc(C(=O)NCCN2C(=O)S/C(=C\\c3cccs3)C2=O)cc([N+](=O)[O-])c1", "inhibition": "9.47%"},
      {"compound": "CSc1ncc(Cl)c(C(=O)Nc2cccc(C)c2)n1", "inhibition": "6.29%"},
      {"compound": "Cc1ccc(CN2CCN(C3CSCCSC3)CC2CCO)cc1", "note": "(configuration not stated)", "inhibition": "-1.96%"},
      {"compound": "COc1ccc(N2CCN(Cc3cc(=O)oc4cc(-c5ccccc5)c(O)cc34)CC2)cc1", "inhibition": "-0.12%"},
      {"compound": "C[C@H](NC(=O)c1nc[nH]c1C(=O)NCCCCCNC(=O)OC(C)(C)C)C(=O)OC(C)(C)C", "inhibition": "-4.42%"},
      {"compound": "NNC(=O)CSc1nnnn1-c1ccccc1", "inhibition": "-3.57%"},
      {"compound": "O=C(Nc1nc2ccccc2[nH]1)C1CC(=O)N(c2ccc3c(c2)OCCO3)C1", "note": "(configuration not stated)", "inhibition": "-0.34%"},
      {"compound": "Cc1ccc(S(=O)(=O)C2CS(=O)(=O)CC2O)cc1", "note": "(configuration not stated)", "inhibition": "-0.11%"},
      {"compound": "C[C@H](NC(=O)c1ccco1)C(=O)Nc1ccc(S(=O)(=O)N2CCCC2)cc1", "inhibition": "-6.98%"},
      {"compound": "COC(=O)c1cc(=O)n(Cc2ccc3c(c2)OCO3)c(=Nc2ccccc2)s1", "inhibition": "26.5% (active)"},
      {"compound": "Cc1cccc(C)c1NS(=O)(=O)c1ccc(OCCNS(C)(=O)=O)cc1", "inhibition": "-0.18%"},
      {"compound": "CSc1nnc(-c2cc[n+](C)cc2)n1CCO", "inhibition": "-2.01%"},
      {"compound": "O=S(=O)(Nc1ccncc1Cl)c1cc(Cl)ccc1Cl", "inhibition": "4.72%"},
      {"compound": "CN(C)CCNC(=O)CN1C(=O)COc2ccc(C(C)(C)C)cc21", "inhibition": "0.77%"},
      {"compound": "N/C(=N\\OC(=O)CCCOc1ccccc1)c1ccncc1", "inhibition": "2.2%"},
      {"compound": "Cc1noc(NC(=O)c2cccc(C(F)(F)F)c2)c1Cl", "inhibition": "1.44%"},
      {"compound": "CCC1CCCCN1C(=O)CCc1nnc(C2CCCCC2)o1", "note": "(configuration not stated)", "inhibition": "0.86%"},
      {"compound": "O=C(OCC(=O)N1CCc2ccccc21)c1nc(Cl)ccc1Cl", "inhibition": "0.15%"},
      {"compound": "CC1=C(C#N)C(=O)NC(=O)/C1=C/c1ccc(-c2ccc(S(N)(=O)=O)cc2)o1", "inhibition": "28.5%"},
      {"compound": "CC1CCN(CC(=O)Nc2cccc([N+](=O)[O-])c2)CC1", "inhibition": "-0.43%"},
      {"compound": "Cc1cc2oc(=O)cc(CN3CCC(C)CC3)c2cc1Cl", "inhibition": "0.59%"},
      {"compound": "CC(c1ccccc1)n1c(Cn2ncc3ccccc3c2=O)n[nH]c1=S", "note": "(configuration not stated)", "inhibition": "7.12%"},
      {"compound": "Cc1cccc(-n2cc(CNCCc3nc(C)cc(C)n3)c(-c3cccc(F)c3)n2)c1", "inhibition": "0.33%"},
      {"compound": "O=C1/C(=C/c2cccs2)SC(=S)N1c1ccccc1", "inhibition": "5.36%"},
      {"compound": "COc1ccc(N/C(C)=C2/C(=O)C(=O)N(CCO)C2c2ccc(Br)cc2)cc1", "note": "(configuration not stated)", "inhibition": "7.27%"},
      {"compound": "CC(=O)Nc1scc(C)c1-c1nc2ccccc2s1", "inhibition": "2.48%"},
      {"compound": "CCCC(=O)NCc1cc(-c2nn(C)c(=O)c3ccccc23)ccc1C", "inhibition": "-1.83%"},
      {"compound": "COc1cc(/C=C/C(=O)O)cc(S(=O)(=O)Nc2ccc3nc(C)sc3c2)c1OC", "inhibition": "3.42%"},
      {"compound": "CC1C/C(=N/Nc2ccc([N+](=O)[O-])cc2[N+](=O)[O-])CC(C)(C)C1", "note": "(configuration not stated)", "inhibition": "-1.42%"},
      {"compound": "O=c1[nH]c(CN2CCN(c3ccccc3Cl)CC2)nc2ccsc12", "inhibition": "6.37%"},
      {"compound": "c1ccc2c(c1)N1CCN=C1N2CCN1CCCCC1", "inhibition": "5.87%"},
      {"compound": "Nc1ccc(-c2ccc(C(=O)O)s2)cn1", "inhibition": "28.6%"},
      {"compound": "CC(C)CC(NC(=O)OC(C)(C)C)C(=O)NCc1ccccc1", "note": "(configuration not stated)", "inhibition": "-0.35%"},
      {"compound": "CCn1c(COc2cccc(OC)c2)nnc1SCC(=O)Nc1cccc(OC)c1", "inhibition": "-3.8%"},
      {"compound": "COc1ccc(C2CC(c3c(-c4ccccc4)c4cc(Cl)ccc4[nH]c3=O)=NN2S(C)(=O)=O)cc1OC", "note": "(configuration not stated)", "inhibition": "13.3%"},
      {"compound": "COc1ccc(C2c3ccc(O)cc3Oc3ncn(CCCO)c(=N)c32)cc1", "note": "(configuration not stated)", "inhibition": "8.86%"},
      {"compound": "COc1cccc(-n2c(SCC(=O)NCc3ccco3)nnc2-c2c[nH]c3ccccc23)c1", "inhibition": "16.4%"},
      {"compound": "Cc1cccc(-n2cc(CN(C)Cc3nccn3C)c(-c3cccc(F)c3)n2)c1", "inhibition": "4.73%"},
      {"compound": "O=C1c2ccccc2NC2(CCCC2)N1NS(=O)(=O)c1ccccc1", "inhibition": "7.28%"},
      {"compound": "Cc1[nH]c(=O)c(C#N)c(C)c1Cc1ccc(Cl)cc1Cl", "inhibition": "4.22%"},
      {"compound": "CCC(=O)N1CCN(C(=O)CC)C1c1ccccc1", "inhibition": "1.3%"},
      {"compound": "O=C(N/N=C/c1cc(Br)ccc1O)Nc1ccccc1", "inhibition": "2.93%"},
      {"compound": "COc1cccc(-n2cc(CN(C)Cc3nc(Cc4ccccc4)no3)cn2)c1", "inhibition": "0.62%"},
      {"compound": "COCCN(C(=O)c1csnn1)C(C(=O)NC1CCCCC1)c1sccc1C", "note": "(configuration not stated)", "inhibition": "21.1%"},
      {"compound": "COc1cc(N2CN=c3s/c(=C\\c4ccccn4)c(=O)n3C2)cc(OC)c1OC", "inhibition": "5.01%"},
      {"compound": "CCOC(=O)c1sc2nc(C(C)C)c3c(c2c1N)CC(C)(C)OC3", "inhibition": "22.1%"},
      {"compound": "CCOCCCNS(=O)(=O)c1ccc(OC)c(Cl)c1Cl", "inhibition": "-1.01%"},
      {"compound": "COc1ccc(CC(=O)n2[nH]c(=O)cc(C)c2=O)cc1OC", "inhibition": "8.27%"},
      {"compound": "COC(=O)c1ccc(Sc2ccc(C)cc2)c(N)c1", "inhibition": "11.3%"},
      {"compound": "CCCCc1ccc(NC(=O)C(C)CC)cc1", "note": "(configuration not stated)", "inhibition": "1.58%"},
      {"compound": "CCOc1cc(/C=C2\\N=C(SCC)SC2=O)cc([N+](=O)[O-])c1OC(C)=O", "inhibition": "60.6% (active)"},
      {"compound": "O=C(O)C(Cc1ccccc1)N1C(=O)/C(=C/c2cccs2)SC1=S", "note": "(configuration not stated)", "inhibition": "11.1%"},
      {"compound": "COc1cc(/C=N/NC(=O)C(Cc2c[nH]c3ccccc23)NC(=O)OCC(C)C)cc([N+](=O)[O-])c1OCc1ccccc1", "note": "(configuration not stated)", "inhibition": "9.91%"},
      {"compound": "CCc1cc(=O)oc2c(C)c(O)c(CN(C)C)cc12", "inhibition": "9.74%"},
      {"compound": "Cc1ccc(Cn2ccc(NC(=O)c3noc4c3CCc3ccccc3-4)n2)cc1", "inhibition": "8.24%"},
      {"compound": "Cc1ccc(S(=O)(=O)N2CCCC2C(=O)Nc2ccc(O)cc2)cc1", "note": "(configuration not stated)", "inhibition": "7.62%"},
      {"compound": "CN(Cc1c(O)ccc2c1oc(=O)c1ccccc12)C1CCCCC1", "inhibition": "5.6%"},
      {"compound": "O=C(CSc1nc(O)cc(=O)[nH]1)N1c2ccccc2Sc2ccccc21", "inhibition": "18.4%"},
      {"compound": "O=C(Nc1ccc(O)cc1C(=O)O)c1ccc2c(c1)C(=O)N(Cc1ccco1)C2=O", "inhibition": "15.1%"},
      {"compound": "CCCCCC(=O)N(O)C1CC(=O)N(c2ccccc2)C1=O", "note": "(configuration not stated)", "inhibition": "11.5%"},
      {"compound": "Cc1ccc(N2C(=O)[C@@H]3C(C(=O)CN4C(=O)c5ccccc5C4=O)=NN[C@@H]3C2=O)c(C)c1", "inhibition": "4.06%"},
      {"compound": "CCC(C)N1C(=O)/C(=C/c2c(NCCCOC(C)C)nc3c(C)cccn3c2=O)SC1=S", "note": "(configuration not stated)", "inhibition": "10.2%"},
      {"compound": "CC(Sc1nnc2ccccn12)C(=O)N1CCc2ccccc2C1", "note": "(configuration not stated)", "inhibition": "2.85%"},
      {"compound": "Cc1ccc(/C=[N+](/C)[O-])cc1", "inhibition": "5.58%"},
      {"compound": "CC(C)CC(N=Cc1c(O)c2ccccc2oc1=O)C(=O)O", "note": "(configuration not stated)", "inhibition": "16.5%"},
      {"compound": "COc1ccccc1CNC(=O)C1CCCN(S(=O)(=O)c2cnc[nH]2)C1", "note": "(configuration not stated)", "inhibition": "23.9% (active)"},
      {"compound": "CC1=NN(C(=O)Cc2ccc([N+](=O)[O-])cc2)C(O)(c2cccnc2)C1", "note": "(configuration not stated)", "inhibition": "7.72%"},
      {"compound": "O=C(Nc1ccncc1)Nc1ccccn1", "inhibition": "3.11%"},
      {"compound": "Cc1ccccc1-c1cnn(-c2cccc([N+](=O)[O-])c2)c1N", "inhibition": "1.77%"},
      {"compound": "O=C(N/N=C(/CC(=O)c1cccs1)C(F)(F)F)c1ccc(O)cc1", "inhibition": "30.4%"},
      {"compound": "Cc1noc(NC(=O)c2ccccc2C(F)(F)F)c1C#N", "inhibition": "-0.81%"},
      {"compound": "CC1(C)CC(=O)C(/C=N/n2c(C(F)(F)F)nc3ccccc3c2=O)=C(O)C1", "inhibition": "27.5% (active)"},
      {"compound": "C(=N\\Nc1nc2ccccc2[nH]1)/c1ccncc1", "inhibition": "5.02%"},
      {"compound": "CCOc1ccc(C(=O)N/N=C(/C)C2C(=O)c3ccccc3C2=O)cc1", "inhibition": "4.51%"},
      {"compound": "Cc1ccc(-c2cn3cccnc3n2)cc1NC(=O)c1c(-c2ccccc2Cl)noc1C", "inhibition": "9.6%"},
      {"compound": "Cc1cc(Cl)ccc1OCCCC(=O)NN", "inhibition": "2.87%"},
      {"compound": "O=C(Nc1ccc(O)cc1)c1ccc2c(c1)C(=O)N(Cc1ccco1)C2=O", "inhibition": "3.19%"},
      {"compound": "Cn1c(SCC(=O)N(Cc2ccccc2)C(C)(C)C)nc2ccccc21", "inhibition": "-3.33%"},
      {"compound": "O=C(Cn1cc(C(F)(F)F)ccc1=O)N1CCN(S(=O)(=O)c2ccc(Cl)cc2)CC1", "inhibition": "0.58%"}
    ]}
  ]
}
